# Laboratory results from PubChem BioAssay.
# Calls of active or inactive are those of the source. Unless noted, how the calls were made is not given here.
# Legend:
# [1] = compounds altering circadian rhythm period length – cell-based, LOPAC library, luminescence reporter (AID 2774); details: circadian reporter cells, at 7 µM, actives lie on both sides;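 further: values are relative to mean of DMSO wells on each plate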
# [2] = system: Hepatitis C virus NS3 helicase; assay: blockers of NS3h binding to ssDNA – biochemical, fluorescence polarization, LOPAC1280 library, primary screen (AID 687035; in the data active means inhibition above about 37%); details: Purified HCV NS3 helicase, Cy5-dT15 ssDNA binding fluorescence polarization; stronger effect = higher value; concentration not given here
# [3] = compounds altering Cy5-DNA-NS3h complex signal – biochemical, LOPAC1280, artefact control for HCV NS3 helicase inhibitor project (AID 687037); details: Cy5-DNA-NS3h complex fluorescence interference counterscreen
# [4] = viability loss with induced miR-34 in A549 – imaging, A549 dox-inducible miR-34, nuclei and caspase counts, primary screen (AID 1347080;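 active means compounds whose cell count with miR-34 switched on is under 0.7 times the count with it off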); details: A549 miR-34 inducible, Hoechst nuclei count, 48 h
# [5] = blockers of cellular phospholipid synthesis – cell-based, LOPAC library, screen 4, primary screen (AID 1347384); details: animal cells, phospholipid biosynthesis inhibition screen; at 10 µM
# [6] = galactose survival enhancers in mitochondrial complex I cybrids – cell-based, galactose medium, ATP luminescence, primary screen (AID 1645843;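 active means z-score of at least 1.8 in each of two replicates, scored against plate mean and spread of sample wells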;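 further: positive z means more ATP and so rescue of galactose-driven cybrid death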); details: complex I mutant cybrid cells, 72 h, stronger effect = higher value
# [7] = P. berghei load reduction in hepatocytes – cell-based, HepG2, luciferase luminescence, HepG2 viability, primary screen (AID 624349; in the data active means parasite load remaining mostly below about 12%, no sharp cut-off; inactive means mostly above about 10%;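 further: 100% = mean of DMSO negative control wells on the same plate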); details: P. berghei liver stage in HepG2, luciferase luminescence, concentration not given here; parasite load remaining: stronger effect = lower value; viability: measured here: HepG2 viability without parasites
# [8] = stronger effect = lower value, cell number ratio, induced over uninduced
# [9] = measured here: relative caspase fold change +Dox/-Dox
# [10] = measured here: total cells with miR-34 induction, stronger effect = lower value
# [11] = measured here: total cells without miR-34 induction
SMILES,period change [1],inhibition [2],fluorescence ratio (interference) [3],"fold change [4, 8]","fold change [4, 9]","cell count [4, 10]","cell count [4, 11]",outcome [5],z-score [6],parasite load remaining [7],viability [7] [%]
N[C@@H](CCC(=O)N[C@H](CSN=O)C(=O)NCC(=O)O)C(=O)O,0.1 h (inactive),-3% (inactive),1 (inactive),1.04 (inactive),1.18,10800,10400,inactive,0.335 (inactive),,
Nc1c(S(=O)(=O)O)cc(Nc2ccc(Nc3nc(Cl)nc(Nc4ccc(S(=O)(=O)O)cc4)n3)c(S(=O)(=O)O)c2)c2c1C(=O)c1ccccc1C2=O,0.105 h (inactive),86% (active),0.7 (active),1.07 (inactive),0.889,9580,8990,inactive,4.81 (active),,
COC(=O)C(C)(N)Cc1ccc(O)cc1 (configuration not stated),-0.015 h (inactive),-3% (inactive),1 (inactive),1.04 (inactive),1.45,10900,10400,inactive,0.39 (inactive),,
N[C@@H](Cc1ccc(O)c(I)c1)C(=O)O,0.02 h (inactive),-4% (inactive),0.9 (inactive),1.11 (inactive),0.663,11600,10400,inactive,0.59 (inactive),,
Cc1nc(N=Nc2ccc(C(=O)O)cc2)c(COP(=O)(O)O)c(C=O)c1O,-0.16 h (inactive),43% (active),1 (inactive),1.04 (inactive),0.656,10100,9680,inactive,0.49 (inactive),,
CC1(C)CCC(NC(=O)[C@@H](N)CCC(=O)O)CC1,-0.095 h (inactive),-6% (inactive),1 (inactive),1.1 (inactive),1.15,11000,9970,inactive,0.125 (inactive),,
CSc1nc(N)c2ncn([C@@H]3O[C@H](COP(=O)(O)OP(=O)(O)OP(=O)(O)O)[C@H](O)C3O)c2n1 (some centres not stated),-0.07 h (inactive),41% (active),1 (inactive),0.981 (inactive),2.88,9690,9880,inactive,1.04 (inactive),,
COC1=C(OC)C(=O)c2ccccc2C1=O,-0.205 h (inactive),-1% (inactive),1 (inactive),1.45 (inactive),1.7,1290,890,inactive,-1.04 (inactive),,
CCCCCCCCCC[Si](C)(C)CCC(=O)NC(Cc1ccc(C)cc1)c1ccccc1 (configuration not stated),0.12 h (inactive),-1% (inactive),1 (inactive),1.02 (inactive),2.15,10100,9990,inactive,-0.33 (inactive),,
COc1ccc2c(c1)CCC1C2CC[C@@]2(C)C1CC[C@@H]2NCCCCCCN1C(=O)C=CC1=O (some centres not stated),-0.255 h (inactive),5% (inactive),0.8 (active),1.05 (inactive),1.05,9380,8930,inactive,0.035 (inactive),,
O=[N+]([O-])c1ccc(CNc2nc(NCc3cccc(C(F)(F)F)c3)nc3nc[nH]c23)cc1,,,,1.02 (inactive),2.13,7880,7740,inactive,-0.05 (inactive),41.7% (inactive),142
Cc1ccccc1/C=C/C1=NCCN1,-0.13 h (inactive),-5% (inactive),1 (inactive),1.01 (inactive),0.996,7710,7640,inactive,-1.06 (inactive),,
N#Cc1cc([N+](=O)[O-])c2sc(C(N)=O)[n+]([O-])c2c1,,-4% (inactive),1 (inactive),1.08 (inactive),1.61,7220,6660,inactive,-1.46 (inactive),32.2% (inactive),76.2
Oc1ccc(C2CNCc3sccc32)cc1O (configuration not stated),0.045 h (inactive),5% (inactive),1 (inactive),0.942 (inactive),1.38,10000,10600,inactive,-1.29 (inactive),,
Cn1c(=O)c2[nH]c(-c3ccccc3)nc2n(C)c1=O,0.09 h (inactive),-3% (inactive),1 (inactive),1.06 (inactive),3.05,10000,9510,inactive,1.04 (inactive),,
CC(C)C[C@H](NC(=O)C1OC1C(=O)O)C(=O)NCCCCN=C(N)N (some centres not stated),-0.035 h (inactive),0% (inactive),1 (inactive),0.999 (inactive),1.62,9550,9560,inactive,0.15 (inactive),,
N.N.O=C(O)C1(C(=O)O)CCC1.[Pt+2],0.07 h (inactive),-3% (inactive),1 (inactive),1.04 (inactive),1.42,6330,6070,inactive,-0.53 (inactive),,
CC(N)=O,-0.19 h (inactive),0% (inactive),0.9 (inactive),1.08 (inactive),1.34,10600,9870,inactive,1.1 (inactive),,
